Sampled rows, rich in hits. Any-hit rate of the full collection: about 0.75%.
Sa ugtP lethal = compounds lethal to S. aureus RN4220 ugtP deletion mutant; OD600 growth, 16 h; growth inhibition, % (no concentration beside the values); actives 0.54% (n = 330,000); in the data active means growth inhibition above about 68%
RN4220 kill = S. aureus RN4220 growth inhibition | inhibition, % (test concentration not listed) | actives 0.33% (n = 330,000) | OD600, 16 h; in the data active means inhibition above about 85%
Mtb hypoxia rep = inhibitors of hypoxia-regulated fluorescent reporter in Mycobacterium tuberculosis. M. tuberculosis hypoxia-regulated fluorescent reporter, fluorescence. fluorescence inhibition, % (no concentration beside the values). actives 0.1% (n = 300,000); in the data active means fluorescence inhibition mostly above about 23%, no sharp cut-off; inactive means mostly below about 17%
Y pestis TopoI = blocks Yersinia pestis topoisomerase I activity. Y. pestis Topo-I cleavage product accumulation, plate reader. activity, % at 10 µM. actives 0.064% (n = 360,000). AID 504884; in the data active means activity above about 50%, passing the limit was not always enough
Mtb BioA inh = blocks M. tuberculosis BioA enzyme activity; purified M. tuberculosis BioA enzyme, plate reader; inhibition, % at 9.99 µM; actives 0.096% (n = 360,000); AID 602481; in the data active means inhibition above about 40%
TcdB inh = blocks C. difficile toxin B glycohydrolase activity | AID 652162 | actives 0.24% (n = 350,000) | TcdB glycohydrolase enzymatic assay, plate reader | P18177 | inhibition, % at 9.99 µM; in the data active means inhibition above about 10%
Hits are given with their value; . = inactive; / = no result given.

SMILES	Sa ugtP lethal	RN4220 kill	Mtb hypoxia rep	Y pestis TopoI	Mtb BioA inh	TcdB inh
CCN(CC)C(=S)SSC(=S)N(CC)CC	99.4	.	.	.	.	.
COc1cc2nc3n(c(=O)c2cc1OC)-c1cc2ccccc2cc1C(=O)NC3Cc1ccccc1 (centres undefined)	/	/	/	65	.	.
O=C(Nc1cccnc1)c1ccc([N+](=O)[O-])o1	.	.	.	.	.	.
Cc1cccc(-c2ccc3c(c2)C2CC3CCN2C)c1 (centres undefined)	/	/	/	.	.	.
CCn1cc(C(=O)O)c(=O)c2cc(F)c(N3CCN(C(=S)NC(=O)c4ccc(Br)cc4)CC3)cc21	/	/	/	.	.	.
CC(C)(C)c1ccc(C(=O)NNC(=O)c2ccc(Cl)cc2)cc1	.	.	.	.	/	.
O=C(O)c1cccc(Cn2c(Cl)c(C=NNc3ccccc3)sc2=O)c1	97	94	.	/	/	/
COc1cc(C=CC(=O)O)cc(OC)c1O	.	.	.	/	/	/
ON=C1C2C3C(Br)C4C5CC(C1C53)C24 (centres undefined)	.	.	.	/	/	/
COc1ccc(Cc2c(-c3ccc(C)cc3)nc3c(C)cc(Br)cn23)c(C)c1	/	/	/	/	.	.
CCNC(=O)C[C@H]1CC[C@@H]2[C@H](COC[C@@H](O)CN2C(=O)c2ccccn2)O1	/	/	/	/	.	/
Cc1ccc(C(=O)NC(=S)Nc2ccc(Oc3ccc(Cl)cc3)cc2)cc1	.	.	.	.	.	/
Cc1ccc(-c2csc3ncnc(N4CCN(S(=O)(=O)c5ccc(C#N)cc5)CC4)c23)cc1	/	/	/	.	.	.
Cn1c(=O)c(C(=O)NNC(=O)c2cccc(Cl)c2)c(O)c2ccccc21	100	100	.	.	.	.
Cn1ncc(Br)c1C(=O)NN=Cc1cccc(OC2CSC2)c1	.	.	.	/	/	/
COC(=O)C1=C(c2ccc(F)cc2OCc2ccccc2)CC2CCC1N2C(=O)NCc1ccc2c(c1)OCO2 (centres undefined)	.	.	.	/	/	/
O=Nc1c(O)c2ccccc2c2ccccc12	99	100	.	.	.	.
S=C1NCC(Cc2ccccc2)N1CCc1cccc2ccccc12 (centres undefined)	.	.	.	/	/	/
Fc1ccc(C=NNC(=S)Nc2ccc(Cl)cc2Cl)cc1	.	.	.	/	/	/
CCOC(=O)C1C2COc3ccc(Br)cc3C2N2C(=O)CN(CC3CCCO3)C(=O)[C@@]12C (some centres undefined)	.	.	.	/	/	/
Cc1cc(C)n2nc(N)c(N=Nc3ccccc3)c2n1	.	.	84	.	/	.
O=S(=O)(O)c1cccc(N=Nc2c(O)ccc3ccccc23)c1	.	.	35.8	.	.	.
CCNc1nc(NC(C)C)nc(N(n2cnnc2)S(=O)(=O)c2ccc(C)cc2)n1	90	.	.	.	/	.
COC(=O)CC1=C(C(=O)OC)C2(C(=O)N(C)c3ccccc32)C(C#N)=C(N)O1 (centres undefined)	98.2	98.1	.	.	.	/
O=C(Nc1ccccc1)N(CCN1CCOCC1)Cc1cccc(Cl)c1	.	.	.	73	/	.
SMILES	Sa ugtP lethal	RN4220 kill	Mtb hypoxia rep	Y pestis TopoI	Mtb BioA inh	TcdB inh
CC(=O)Nc1ccc(S(=O)(=O)Nc2nc3ccccc3nc2-n2ccc(=NC(=O)c3ccccc3)cc2)cc1	.	.	.	.	.	.
O=S(=O)(Oc1ccccc1/C=N/n1cnnc1)c1ccccc1	/	/	/	.	/	20
COc1cc(C=NNC(=O)c2cc(-c3c(C)nn(-c4ccccc4)c3C)n[nH]2)ccc1O	94.5	.	/	/	/	/
CC(C)(C)c1ccc(C(=O)OC/C(O)=C(\C#N)c2nc3ccccc3s2)cc1	85	.	.	.	/	.
CN(N)c1nc(C(F)(F)F)nc2ccccc12	.	.	.	.	.	.
CC(c1ccccc1)n1nnc(COCc2ccccc2)c1C#CCOCc1ccccc1 (centres undefined)	.	.	.	/	/	/
C=CCNc1nc(C(=O)OCC(=O)NCc2cccc(Cl)c2)cs1	.	.	33.7	.	.	.
CC(=NCCCn1ccnc1)c1c(-c2ccccc2)[nH]n(-c2nc3ccccc3s2)c1=O	.	.	.	.	41	/
COc1ccc(Cl)cc1CN1CCN(c2nc(C)cc(C)c2C#N)CC1	100	99	/	.	.	/
C[C@@H](CSc1ccc(Br)cc1)CN1CC[C@H](NC(=O)OCc2ccccc2)CCC1=O	/	/	/	.	.	.
CC12CCC(=O)N1C(C(=O)OCc1c(Cl)cccc1Cl)CS2 (centres undefined)	.	.	.	.	.	12
CC[n+]1c(/C=C/C=C/c2ccc(N(C)C)cc2)sc2ccccc21	82	88	.	.	.	.
Cc1cc(C)c2nc(NC(=O)c3ccc([N+](=O)[O-])o3)sc2c1	99	.	.	.	.	.
O=C(C1CCC1)N1CCc2cc(S(=O)(=O)N3CCN(c4ccccn4)CC3)ccc21	.	.	/	55	.	/
Cc1ccc(C2C(C(=O)c3cc4ccccc4o3)=C(O)C(=O)N2c2cc(C)on2)cc1 (centres undefined)	/	/	/	84.7	.	.
CCC(C)C(NC(=O)C(=Cc1ccccc1)NC(=O)c1ccc(OC)cc1)C(=O)O (centres undefined)	.	.	.	/	/	/
COC(=O)[C@@]12CCCCN1[C@H](c1ccc(-c3ccccc3)c(OC)c1)[C@H]1C(=O)N(C)C(=O)[C@H]12	/	/	/	.	.	12.3
Cc1ccc(Nc2cc(C)nn2-c2nc(C)cc(=O)[nH]2)cc1	99	98	.	.	.	/
COc1cc([N+](=O)[O-])c2ncsc2c1	.	.	.	.	/	.
Nc1nc(NCCO)nc(N2CCCCCC2)c1[N+](=O)[O-]	.	.	.	.	/	.
O=c1c2ccccc2nc(/C=C/c2ccc([N+](=O)[O-])cc2)n1CCCO	.	.	.	.	.	/
CCOC(=O)C1C2COc3ccc(Cl)cc3C2N2C(=O)CN(Cc3ccc(C)cc3)C(=O)[C@@]12C (some centres undefined)	.	.	.	/	/	/
Nc1nc(Cl)cc(NCCc2ccc(O)cc2)n1	.	.	.	.	/	14
CCOc1ccc(-c2cc(C)[n+](CCO)c(-c3ccc(OCC)cc3)c2)cc1	.	.	.	.	.	.
Cc1nc(C)c(C(=O)Nc2cccc(F)c2)s1	.	.	.	.	47	.
SMILES	Sa ugtP lethal	RN4220 kill	Mtb hypoxia rep	Y pestis TopoI	Mtb BioA inh	TcdB inh
O=C(COC(=O)c1cc(=O)[nH]c2ccccc12)c1ccccc1	.	.	.	.	.	.
CC(NC(=O)c1coc(=O)c(Br)c1)c1ccccc1 (centres undefined)	.	.	.	/	/	/
CCOC(=O)c1c(NC(=O)CCc2ccc(CC)o2)sc(C)c1C	.	.	.	57	.	.
FC(F)(F)c1ccc(Cl)c(NC(=S)NN=Cc2ccccc2C(F)(F)F)c1	86	.	.	/	/	/
CCCCCCCCC(=O)NNC(=O)c1c(O)c2ccccc2n(CCC)c1=O	98	98	.	.	/	.
Nc1nc(N(Cc2ccccc2)Cc2ccccc2)nc(C(F)(F)F)n1	98	.	.	.	.	.
